Test results from PubChem BioAssay AID1903 (Southern Research Specialized Biocontainment Screening …, 2009).
Screen size: about 310,000 compounds; about 1,200 (0.39%) were called active. The rule behind the calls is not given here. A selection follows. Potency and affinity values are given separately.

target: Large T antigen (Simian virus 40) (UniProt P03070); assay: SV40 large T antigen inhibitors, biochemical (AID 1903); conditions: SV40 large T antigen ATPase/helicase inhibition assay; at 20 µM; active compounds read high
Sequence (P03070 whole entry, looked up): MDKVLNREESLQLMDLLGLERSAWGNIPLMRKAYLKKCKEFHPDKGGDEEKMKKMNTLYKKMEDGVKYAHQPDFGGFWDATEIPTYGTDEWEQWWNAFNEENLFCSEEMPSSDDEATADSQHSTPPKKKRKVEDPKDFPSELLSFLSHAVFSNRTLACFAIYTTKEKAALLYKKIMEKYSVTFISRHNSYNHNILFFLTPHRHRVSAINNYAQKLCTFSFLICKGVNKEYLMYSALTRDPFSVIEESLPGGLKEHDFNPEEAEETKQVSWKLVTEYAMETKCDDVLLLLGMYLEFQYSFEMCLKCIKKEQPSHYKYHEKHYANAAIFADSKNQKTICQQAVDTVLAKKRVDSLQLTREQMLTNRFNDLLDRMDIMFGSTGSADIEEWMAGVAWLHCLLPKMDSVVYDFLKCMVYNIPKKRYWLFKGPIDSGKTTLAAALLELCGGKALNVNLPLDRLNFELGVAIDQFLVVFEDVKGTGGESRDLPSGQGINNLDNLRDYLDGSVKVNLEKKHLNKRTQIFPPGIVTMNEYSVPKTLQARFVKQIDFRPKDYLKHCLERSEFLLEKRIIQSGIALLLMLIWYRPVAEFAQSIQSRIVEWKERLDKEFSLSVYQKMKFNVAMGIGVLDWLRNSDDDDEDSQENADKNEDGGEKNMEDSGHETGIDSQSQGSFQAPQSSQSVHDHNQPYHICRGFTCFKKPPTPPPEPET

inhibition, inactive:
CCCCN(CCCC)CCCNC(=O)C12CN(Cc3ccccc3)CC1C(c1cccc([N+](=O)[O-])c1)=NO2 (stereo not drawn) 6.72%
Cc1cc(NCc2ccccc2)n2ncc(-c3ccccc3)c2n1 3.96%
CC(=O)OC[C@H]1O[C@@H](O/N=C/C[C@@H]2C=C[C@H](OC(C)=O)[C@@H](COC(C)=O)O2)[C@H](OC(C)=O)[C@@H](OC(C)=O)[C@@H]1OC(C)=O 7.46%
Cc1cc(NC(=O)C(C)SCC(=O)Nc2ccc(SC(F)F)cc2)no1 (stereo not drawn) 15.7%
Cc1ccc(C(=O)Cc2cc3ccccc3oc2=O)c(C)c1 9.25%
Oc1ccc(-c2nc3ccccc3s2)c(O)c1 21%
O=S(=O)(O)c1cc(O)ccc1O 25.8%
O=C(Cc1ccccc1)NCc1cccnc1 5.27%
CC(OC(=O)Cc1n[nH]c(=O)c2ccccc12)C(=O)Nc1cccc([N+](=O)[O-])c1 (stereo not drawn) 8.17%
COC(=O)c1cc(NS(=O)(=O)c2ccc(Cl)c(N3C(=O)c4ccc(C(=O)O)cc4C3=O)c2)cc(C(=O)OC)c1 11.3%
CCN1C(=O)C2(C(C(=O)c3ccc(C)o3)=C(O)C(=O)N2CCCN(C)C)c2ccccc21 (stereo not drawn) 27.5%
CCN1C(=O)C2(C(C(=O)c3cc4ccccc4o3)=C(O)C(=O)N2CCCN2CCOCC2)c2ccccc21 (stereo not drawn) 16.1%
CCC(=O)Nc1ccc(C(=O)NNC(=O)c2cccc(C)c2)cc1 5.14%
COc1cccc2c1-c1c(O)cccc1C2=O 9.33%
COc1cc(/C=C/c2ccc3cccc(O)c3n2)c(Br)cc1O 0.04%
O=C(CSc1nnc(-c2cccnc2)n1-c1ccccc1)Nc1ccc2c(c1)OCO2 18.3%
N#Cc1ccsc1NC(=O)CN1C(=O)NC2(CCCC2)C1=O 13.3%
CCCOc1ccc(N2C(=O)CC(NCC#N)C2=O)cc1 (stereo not drawn) 3.6%
Nc1c(-c2ccc(Cl)cc2)cnn1-c1cc(C(F)(F)F)cc(C(F)(F)F)c1 10.5%
O=C(O)C1CC(c2ccccc2)=Nc2ccccc2S1 (stereo not drawn) 19.3%
Oc1ccccc1C1=Nc2ccccc2N=C(c2cccs2)C1 12.3%
CCn1cc(S(=O)(=O)CC(=O)Nc2cc(C)ccc2C)c2ccccc21 3.58%
CC(=O)c1ccc(OCCCC(=O)NC2CCC(C)CC2)cc1 (stereo not drawn) 23.9%
Cc1cccc(-c2noc(CN(C)C(=O)COc3ccccc3)n2)c1 13.7%
Cc1nn(-c2ccccc2)c(Cl)c1C(=O)Nc1ccc(N2CCOCC2)cc1 9.69%
Cc1nn(-c2ccccc2)c(C)c1C(=O)Nc1ccc(N2CCOCC2)cc1 26.7%
C/C(CC(=O)Nc1ccc2c(c1)OCCO2)=N\NC(=O)c1ccc([N+](=O)[O-])cc1Cl 3.29%
C/C(CC(=O)Nc1ccc(N(C)C)cc1)=N\NC(=O)c1ccc([N+](=O)[O-])cc1 22.9%
C/C(CC(=O)NCc1ccco1)=N\NC(=O)c1ccc(Cl)cc1Cl 5.88%
C/C(CC(=O)Nc1ccc(N(C)C)cc1)=N\NC(=O)c1ccc(Cl)cc1 21.9%
Cc1nnsc1C(=O)N1CCCC(N2CCN(c3cccc(C(F)(F)F)c3)CC2)C1 (stereo not drawn) 12.9%
COCC(=O)Nc1ccc2c(c1)OCC(=O)N2Cc1ccccc1F 20.2%
CC(=O)N1CCN(CC(=O)O)CC1 5.47%
Cn1c(N)c(C(=O)Nc2ccccc2)c(=O)[nH]c1=O 5.18%
Cc1ccc(NC(=O)Cn2sc3nc(C)cc(C)c3c2=O)c(Cl)c1 5.12%
COc1ccc(OC)c(CCNC(=O)Cn2nc(C)c3c(C)n(-c4ccccc4)nc3c2=O)c1 2.47%
Cc1c(Cl)cccc1NC(=O)Cn1cc(C(F)(F)F)cc(Cl)c1=O 6.09%
Cn1c2ccccc2c2cnn(CC(=O)NCCCN3CCN(c4ccccc4F)CC3)c(=O)c21 9.9%
CCCNC(=O)Cn1sc2nc(C)cc(C)c2c1=O 8.82%
O=C(CCNC(=O)Cn1ccc2ccccc2c1=O)NCCCN1CCN(c2ccccc2F)CC1 -2.74%
O=C(c1cc([N+](=O)[O-])ccc1Cl)N1c2ccccc2Sc2ccccc21 3.02%
Cc1cc(C)cc(OCc2nnc(SCC(=O)NC3CC3)n2C)c1 -1.01%
CCOC(=O)N1CCC(N2C(=O)c3ccc(C(=O)NCCOC)cc3C2=O)CC1 5.99%
COc1cccc(NC(=O)Nc2cc(C)ccc2OC)c1 2.17%
CCCc1cc(=O)oc2cc(C)cc(OCC(=O)NCC(O)c3ccccc3)c12 (stereo not drawn) 12.5%
Cc1ccc(N2CC(=O)N(NC(=O)Nc3ccc(Cl)c(Cl)c3)CC2=O)cc1 13.8%
O=C(CCC(=O)N1CCN(Cc2ccccc2)CC1)Nc1nnc(C2CCCCC2)s1 13.1%
CSCCC(NC(N)=O)C(=O)Nc1cccc(S(=O)(=O)N2CCOCC2)c1 (stereo not drawn) 2.59%
O=C(CCCOc1ccc(Br)cc1)NNC(=O)c1ccncc1 26.4%
CCc1ccc(NC(=O)c2cc(-c3ccco3)on2)cc1 6.38%
O=C(CSc1cn(Cc2ccccc2)c2ccccc12)NCc1ccc(F)cc1 6.13%
C=CCn1c(=S)[nH]c2scc(-c3ccc(C)o3)c2c1=O 7.5%
C=CCn1c(SCC(=O)N2CCOCC2)nc2scc(-c3ccco3)c2c1=O 22.1%
C=CCn1c(=S)[nH]c2scc(-c3cccs3)c2c1=O 9.96%
C=CCn1c(SCC(=O)NCCCC)nc2scc(-c3ccco3)c2c1=O 32.9%
COc1cc(/C=C/[N+](=O)[O-])ccc1OC(=O)/C=C/c1ccc(F)cc1 17.2%
CC(C)CCN(CCC(C)C)CC(O)Cn1c2ccccc2c(=O)c2ccccc21 (stereo not drawn) 8.16%
CC(=O)c1cccc(NC(=S)NC(=O)c2ccccc2C)c1 -10%
